Screens from PubChem.
In the library only some 3.1% were active in any assay of this set; here they are far more common.
Tau ThT inhib – blocks human tau fibril formation measured by thioflavin T | AID 1460 | Potency, µM (top dose mostly 57.4 µM), inactives show at the highest dose activity, negative = inhibition, hits mostly inhibitors | 270,000 tested, 2.1% active | P10636 | recombinant tau K18 P301L, heparin-induced fibrillization, ThT fluorescence; also: nearly all actives have a fitted effect of over 55% in size
Target sequence (P10636 561-689 P618L limits assumed): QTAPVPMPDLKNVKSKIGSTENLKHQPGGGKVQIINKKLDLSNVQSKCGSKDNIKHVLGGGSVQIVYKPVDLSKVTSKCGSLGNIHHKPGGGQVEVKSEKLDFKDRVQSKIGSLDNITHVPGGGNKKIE
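Tau K18 P301L fragment (15 uM unlabeled plus 0.24 uM Alexa 594-labeled) in 100 mM sodium acetate pH 7 with compound, fibrillization induced by 20 uM heparin for 6 hr at 37 C. Thioflavin T (30 uM) added, fluorescence read after 1 hr (ex 450, em 510 nm).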
TRb-SRC2 inh – TRbeta-SRC2 interaction inhibition. P10828. TRbeta-SRC2 peptide binding, fluorescence polarization; receptor liganded with 1 µM T3. Potency, µM (titrated, usually from 106 µM), inactives show top-dose activity change, negative = inhibition, usual class: inhibitors. 280,000 tested, 0.065% active. AID 1469;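 also: plate controls were bound peptide for no effect and peptide without receptor for full effect; nearly all actives have a fitted effect of over 50% in size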
Target sequence (P10828 whole entry, looked up): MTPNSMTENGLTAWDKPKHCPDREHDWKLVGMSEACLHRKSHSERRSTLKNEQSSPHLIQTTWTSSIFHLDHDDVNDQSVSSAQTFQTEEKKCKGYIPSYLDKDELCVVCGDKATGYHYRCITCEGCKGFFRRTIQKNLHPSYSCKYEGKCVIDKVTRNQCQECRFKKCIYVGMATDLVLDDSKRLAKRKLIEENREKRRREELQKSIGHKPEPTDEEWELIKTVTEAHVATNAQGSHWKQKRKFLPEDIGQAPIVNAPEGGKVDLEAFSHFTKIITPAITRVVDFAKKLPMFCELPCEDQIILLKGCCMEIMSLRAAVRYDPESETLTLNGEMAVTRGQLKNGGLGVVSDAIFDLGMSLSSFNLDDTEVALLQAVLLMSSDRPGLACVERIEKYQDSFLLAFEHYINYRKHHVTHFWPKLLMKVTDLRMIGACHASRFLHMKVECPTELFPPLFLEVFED
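Fluorescence polarization of 20 nM Texas Red SRC2 peptide with 0.6 uM human TRb ligand-binding domain, in Tris buffer with 1uM T3 and 5% DMSO. Incubated 5 hr ambient; normalized to unbound and bound controls.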
Tau fluor counter – counter-screen for tau fibril formation inhibitors; tau K18 P301L Alexa594 fluorescence, heparin fibrillization; Potency, µM (series often up to 57.7 µM), inactives show at the highest dose activity change, negative = decrease; 280,000 tested, 0.93% active; also: nearly all actives have a fitted effect of over 55% in size
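Human tau K18 P301L (15 uM unlabeled, 0.24 uM Alexa 594-labeled) in 100 mM sodium acetate pH 7 with 20 uM heparin, 6 hr at 37 C. ThT 30 uM added, 1 hr ambient; Alexa 594 FP and total fluorescence read at 555/632 nm.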
Tau FP inhib – inhibitors of human tau fibril formation; Potency, µM (doses to about 57.7 µM), for inactives: top-dose activity, negative = inhibition, hits mostly inhibitors; K18 P301L tau heparin fibrillization, Alexa594 FP, 6 h; 280,000 tested, 0.39% active; AID 1468; also: nearly all actives have a fitted effect of over 55% in size
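K18 P301L tau (15 uM unlabeled/0.24 uM Alexa 594-labeled, final) + compound + heparin 20 uM final; 100 mM NaOAc pH 7; 6 hr 37 C; ThT 30 uM final added, 1 hr RT; FP ex 555/em 632 nm.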
TexasRed fluor – Texas Red fluorescence interference in TRb-SRC2 counter-screen; AID 1479; Potency, µM (doses to about 106 µM), for the others: at the top dose fluorescence change, negative = quenching; TRb/SRC2 Texas Red total fluorescence interference; 280,000 tested, 0.29% active; active = well fitted curve in either direction with a large enough effect; inconclusive = small, poorly fitted or top-dose-only effect
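Human TRb ligand-binding domain at 0.6 uM with 20 nM Texas Red SRC2 peptide in Tris buffer containing 1 uM T3 and 5% DMSO, incubated with compound 5 h at ambient temperature. Total fluorescence (555/632 nm) calculated as parallel + 2 × perpendicular.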
The depositor's hits bear a star; ? = inconclusive; nt = no result shown; ! = not confirmed by another sample; [ ] = another dose, or the depositor's remark. Unless noted, calls follow the shape of the dose curve; as a rule, active = well fitted curve in the direction sought with a large enough effect; inconclusive = small, poorly fitted or top-dose-only effect, or another doubt; inactive = no such curve, though single readings can be large; an effect the other way counts as inactive or inconclusive. Unless noted, % is scaled to controls: 0 for no effect and ±100 for the full control effect; potency is read from the fitted curve at half-maximal effect.

SMILES	Tau ThT inhib	TRb-SRC2 inh	Tau fluor counter	Tau FP inhib	TexasRed fluor
Cc1cc2c(cc1S(=O)(=O)CCC(=O)N(C)C1CCCCC1)OCC(=O)N2	-7%	5%	-20%	-7%	-11%
COc1ccccc1CNC(=O)c1cnn2c(C)c(Cc3ccc(F)cc3)c(C)nc12	-1%	3%	7%	0%	-1%
Cc1ccc(N(NC(=O)C(O)(c2ccccc2)c2ccccc2)C(=O)CCl)cc1	4%	-5%	0%	-7%	-1%
CC(C)CCn1c(=O)c2sccc2n2c(CCCC(=O)NC(C)c3ccccc3)nnc12 (configuration not stated)	-3%	-3%	-10%	-8%	-2%
C=CCNC(=S)Nc1ccc(C)c(S(=O)(=O)N2CCCCC2)c1	11%	5%	-20%	-15%	1%
CCCCNC(=O)C1CCN(c2nc3ccccc3nc2C(F)(F)F)CC1	0%	7%	-10%	-6%	-1%
Cc1cc(C)cc(Nc2nc3c([nH]2)c(=O)n(C)c(=O)n3C)c1	?	-4%	?	?	-6%
CCOC(=O)C1CCN(c2cc(C)nc3c(-c4ccccc4OC)c(C)nn23)CC1	-13%	1%	-15%	2%	0%
O=C(Nc1ccccc1)c1cc(Cl)ccc1O	nt	3%[201 µM]	nt	nt	-3%[201 µM]
CCOC(=O)C1CCN(C(c2cccc(F)c2)c2c(O)cc(C)n(CCOC)c2=O)CC1 (configuration not stated)	?	6%	-7%	-12%	1%
COC(=O)C1=C(C(=O)OC)[C@@H]2N(Cc3ccccc3)c3ccccc3[C@@]23C[C@@H](C(=O)OC)N(C(=O)c2ccco2)C3=N1	10%[11.5 µM]	7%[11.2 µM]	6%[11.6 µM]	2%[11.6 µM]	0%[11.2 µM]
COc1ccccc1NC(=O)c1sc2ncn(Cc3cccc4ccccc34)c(=O)c2c1C	-5%	?	-5%	14%	0.89µM*[quencher]
Cc1cc(C)c2sc(N(Cc3cccnc3)C(=O)CCS(=O)(=O)c3ccccc3)nc2c1	-14%	0%	-6%	-7%	-1%
CCOc1ccc2nc3sc(C(=O)N4CCOCC4)c(N)c3cc2c1	7.1µM*	0%	?	?	0%
CCC(C(=O)Nc1ccccc1OC)n1c(C(=O)OC)cc2sc(Cl)cc21 (configuration not stated)	-6%	-19%	-30%	-16%	20µM*[quencher]
COc1ccc(NC(=O)C(C)n2nnc3sc(-c4ccccc4)cc3c2=O)cc1Cl (configuration not stated)	14µM*	-4%	?	?	0%
c1ccc2c(c1)[nH]c1c(N3CCCC3)ncnc12	-20%	-5%	-3%	13%	-4%
CCOC(=O)c1cn(CC)c2ccc(S(=O)(=O)N3CC(C)CC(C)C3)cc2c1=O (configuration not stated)	?	?	-22%	-12%	45µM*[fluorescent]
CCOc1ccc(C2CC(=O)NC(NC(=O)c3ccc(C)cc3)=N2)cc1 (configuration not stated)	-1%	3%	-1%	3%	-19%
CCOC(=O)N1CCc2c(sc(NCc3cc(OC)ccc3OC)c2C(=O)Nc2cc(OC)ccc2OC)C1	?	-21%	?	2%	398µM*[quencher]
Cc1ccc(N2C(=O)CSC23C(=O)N(CC(=O)NC2CCCCC2)c2ccccc23)cc1 (configuration not stated)	-8%	2%	-5%	-1%	-1%
O=C1/C(=C/Nc2cccc([N+](=O)[O-])c2)CCc2ccccc21	14µM*	-16%	?	9%	-2%
COc1ccc(N2CCN(c3nc(-c4cccs4)nc4ccccc34)CC2)cc1	?	6%	?	-4%	-3%
COc1cccc(N2CCN(c3c4c(nc5nncn35)CCC4)CC2)c1	-15%	-3%	-11%	-5%	-2%
[C-]#[N+]/C(C#N)=C\c1cc(C(C)(C)C)c(O)c(C(C)(C)C)c1	25µM*	-3%	?	?	-3%
SMILES	Tau ThT inhib	TRb-SRC2 inh	Tau fluor counter	Tau FP inhib	TexasRed fluor
COc1ccc2ccccc2c1/C=N/N1C(=O)CSC1=S	11µM*	28%	-29%	-11%	-21%
COc1ccc(CCC(=O)NCCc2csc(-c3cccc(F)c3)n2)cc1	-7%	9%	-4%	-1%	-3%
O=C1C(=C2SCCCS2)CC/C1=C\c1ccc(F)cc1	1.1µM*	-5%	-3%	-5%	-1%
Brc1ccc(/C=N/Nc2ccccc2)cc1	?	-6%	20µM*[quencher]	11%	-2%
Cc1nn2c(=O)cc(COC(=O)c3ccc(NC(=O)C4CCCCC4)cc3)nc2s1	2%	-11%	0%	-1%	-2%
Cc1cccc(OCC(=O)Nc2ccccc2OCc2cc(=O)n3ccccc3n2)c1	-5%	-7%	-12%	-8%	-1%
C[N+]1=C(/C=C/Nc2ccccc2Cl)C(C)(C)c2ccccc21	28µM*	?	?	?	45µM*[fluorescent]
COc1ccccc1CCNC(=O)Nc1cccc([N+](=O)[O-])c1	-15%	-3%	?	-2%	-5%
O=C(N/N=C/c1cccc([N+](=O)[O-])c1O)c1cccs1	5µM*	7%	-12%	15%	-4%
NC(=O)c1ccc(N=Nc2c(O)c3ccccc3[nH]c2=O)cc1	0.5µM*	-17%	-19%	?	-1%
COc1cc(NC(=O)C2=C(C)Nc3nnnn3C2c2ccc(SC)cc2)c(OC)cc1Cl (configuration not stated)	-5%	3%	?	?	-16%
O=c1c(-c2c(O)cc(O)c3c(=O)cc(-c4ccc(O)cc4)oc23)c(-c2ccc(O)cc2)oc2cc(O)cc(O)c12	16µM*	15%	?	?	-14%
O=C(CSc1nccn1-c1ncc(C(F)(F)F)cc1Cl)c1ccc(Br)cc1	14µM*	4%	-23%	?	3%
CC1=CN2C(=N)/C(=C/c3ccc([N+](=O)[O-])o3)C(=O)N=C2S1	13µM*	-7%	?	?	45µM*[fluorescent]
CC(C)=CCC/C(C)=C/C=C/C1=CC2(C)CC1(C)C(/C=C(\C)CCC=C(C)C)CC2=O (configuration not stated)	-3%[11.5 µM]	4%[11.2 µM]	-2%[11.6 µM]	-2%[11.6 µM]	-1%[11.2 µM]
O=C(O)CN1C(=O)/C(=C/c2ccc(SCc3ccccc3)o2)SC1=S	13µM*	6%	-11%	-8%	-9%
Cc1c(N=Nc2c(-c3ccc([N+](=O)[O-])cc3)[nH]n(C(N)=S)c2=O)cccc1[N+](=O)[O-]	8.9µM*	-7%	?	?	-3%
CCOc1cccc(CNc2ccc(O)cc2)c1OCc1ccccc1Cl	28µM*	2%[11.2 µM]	10µM*[quencher]	11µM*	1%[11.2 µM]
COc1ccc(NC(=O)c2cc(OCCCN(C)C)nn2Cc2ccccc2)cc1	nt	1%	nt	nt	-1%
